Reference: PubChem BioAssay (NCI)
Compounds without any hit were thinned out: in the full panel of roughly 79,000, 15% have a hit. A number with no mark means an inactive call. The source made the active and inactive calls. No stated cut-off is given here; in the data, active means growth inhibition above about 70%; inactive means the rest.

Tests used:
[1] = NCI Yeast Anticancer Drug Screen. Data for the wt1 strain (AID 149);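 further: 0% = growth of vehicle-treated wt1 cultures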; conditions: S. cerevisiae wt1 strain (SPY 50644) growth inhibition, stronger effect = higher value
Summary of the method: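 Readout: yeast growth inhibition, normalised to vehicle controls, in the wt1 strain exposed to test compounds.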

[2] = NCI Yeast Anticancer Drug Screen. Data for the rad50EPP+ strain (AID 151);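 further: 0% = growth of vehicle-treated control cultures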; conditions: S. cerevisiae rad50 mutant strain, stronger effect = higher value
Summary of the method: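 Genetically defined yeast (rad50EPP+, DNA damage repair alteration) is grown with compound, and inhibition of growth is expressed relative to vehicle-treated controls.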

[3] = NCI Yeast Anticancer Drug Screen. Data for the mgt1 strain (AID 153); conditions: S. cerevisiae mgt1 mutant growth inhibition, stronger effect = higher value
Summary of the method: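 In the mgt1 strain, test compounds were added and growth inhibition was determined relative to vehicle-treated controls.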

[4] = NCI Yeast Anticancer Drug Screen. Data for the rad50 strain (AID 155);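 further: 0% = growth of vehicle-only cultures of the same strain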; conditions: S. cerevisiae rad50 strain growth inhibition, stronger effect = higher value
Summary of the method: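 Compounds were tested on a yeast strain with an engineered DNA damage repair alteration; the reported value is growth inhibition normalised to vehicle treatment.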

[5] = NCI Yeast Anticancer Drug Screen. Data for the mec2-1 strain (AID 157); conditions: S. cerevisiae mec2-1 strain, stronger effect = higher value
Summary of the method: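 Each compound was tested on mec2-1 yeast, a strain altered in DNA damage repair or cell cycle control. Growth inhibition is reported relative to vehicle.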

[6] = NCI Yeast Anticancer Drug Screen. Data for the rad14 strain (AID 159);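 further: 0% = growth of vehicle-treated control cultures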; conditions: S. cerevisiae rad14 strain growth inhibition, stronger effect = higher value
Summary of the method: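 Compound-treated yeast with a defined DNA-repair lesion; growth inhibition normalised to vehicle-treated cultures.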

[7] = NCI Yeast Anticancer Drug Screen. Data for the sgs1 mgt1 strain (AID 161);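 further: 0% = growth of cultures given vehicle only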; conditions: S. cerevisiae sgs1 mgt1 strain, stronger effect = higher value
Summary of the method: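 Mutant yeast exposed to compound; growth scored against vehicle-only wells.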

[8] = NCI Yeast Anticancer Drug Screen. Data for the CLN2oe strain (AID 163);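 further: 0% = growth of vehicle-only control cultures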; conditions: S. cerevisiae CLN2oe strain, stronger effect = higher value
Summary of the method: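 First, the altered yeast strain was treated with each compound; second, its growth was measured; finally, inhibition was derived by comparison with vehicle controls.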

[9] = NCI Yeast Anticancer Drug Screen. Data for the cln2 rad14 strain (AID 165);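 further: 0% = growth equal to vehicle treated cultures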; conditions: S. cerevisiae cln2 rad14 strain, stronger effect = higher value
Summary of the method: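 Test compounds were added to cln2 rad14 yeast cultures; inhibition of growth was then determined by comparison with vehicle treatment.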

[10] = NCI Yeast Anticancer Drug Screen. Data for the bub3 strain (AID 167); conditions: S. cerevisiae bub3 mutant strain, stronger effect = higher value
Summary of the method: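 Growth of a checkpoint-deficient yeast mutant is measured after compound exposure. Values represent inhibition relative to vehicle.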

[11] = NCI Yeast Anticancer Drug Screen. Data for the wt2 strain (AID 169);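 further: 0% = growth of vehicle-treated yeast cultures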; conditions: S. cerevisiae wt2 strain growth inhibition, stronger effect = higher value
Summary of the method: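 The panel's yeast strains carry defined changes in DNA repair or cell cycle genes. Each strain is grown with compound, and growth loss is scored relative to vehicle.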

[12] = NCI Yeast Anticancer Drug Screen. Data for the mlh1 strain (AID 171);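 further: 0% = growth of vehicle-treated control cultures of the same strain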; conditions: S. cerevisiae mlh1 strain growth inhibition, stronger effect = higher value
Summary of the method: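 Inhibition values reflect reduced yeast growth in the presence of compound, referenced to vehicle controls, using a strain chosen for its alteration in DNA repair or cell cycle control.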

[13] = NCI Yeast Anticancer Drug Screen. Data for the sgs1 strain (AID 173);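 further: 0% = growth of vehicle-only control cultures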; conditions: S. cerevisiae sgs1 mutant, stronger effect = higher value
Summary of the method: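 Vehicle-treated cultures served as reference for growth inhibition of a yeast strain altered in DNA damage repair or cell cycle control after compound exposure.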

[14] = NCI Yeast Anticancer Drug Screen. Data for the mlh1 rad18 strain (AID 175); conditions: S. cerevisiae mlh1 rad18 strain growth inhibition, stronger effect = higher value
Summary of the method: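 Inhibition values reflect reduced growth of mutant yeast versus vehicle-treated controls following compound exposure; the mutations affect DNA damage repair.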

[15] = NCI Yeast Anticancer Drug Screen. Data for the rad18 strain (AID 177); conditions: S. cerevisiae rad18 mutant growth inhibition, stronger effect = higher value
Summary of the method: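 Steps: expose repair-mutant yeast to compound; measure growth; express as inhibition relative to vehicle control.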

[16] = at 5.0 µM (retest, dose inferred, filed as 0.5)
[17] = at 50.0 µM (retest, dose inferred, filed as 5.0)

Compound: O=S(=O)(O)c1ccc2c(N=Nc3c(O)ccc4ccccc34)cccc2c1
- growth inhibition ([1]; at 1.2 µM): 0%
- growth inhibition ([1]; at 3.7 µM): 1%
- growth inhibition ([1]; at 11.0 µM): 21%
- growth inhibition ([1]; at 33.0 µM): 50%
- growth inhibition ([1]; at 100.0 µM): 71% (active)
- growth inhibition ([2]; at 1.2 µM): -3%
- growth inhibition ([2]; at 3.7 µM): -1%
- growth inhibition ([2]; at 11.0 µM): 17%
- growth inhibition ([2]; at 33.0 µM): 35%
- growth inhibition ([2]; at 100.0 µM): 39%
- growth inhibition ([3]; at 1.2 µM): 0%
- growth inhibition ([3]; at 3.7 µM): 0%
- growth inhibition ([3]; at 11.0 µM): 12%
- growth inhibition ([3]; at 33.0 µM): 37%
- growth inhibition ([3]; at 100.0 µM): 66%
- growth inhibition ([4]; at 1.2 µM): 4%
- growth inhibition ([4]; at 3.7 µM): 14%
- growth inhibition [4, 16]: 26%
- growth inhibition ([4]; at 11.0 µM): 56%
- growth inhibition ([4]; at 33.0 µM): 71% (active)
- growth inhibition [4, 17]: 82% (active)
- growth inhibition ([4]; at 50.0 µM): 91.8% (active)
- growth inhibition ([4]; at 100.0 µM): 85% (active)
- growth inhibition ([5]; at 1.2 µM): 1%
- growth inhibition ([5]; at 3.7 µM): 6%
- growth inhibition [5, 16]: 3%
- growth inhibition ([5]; at 11.0 µM): 20%
- growth inhibition ([5]; at 33.0 µM): 38%
- growth inhibition [5, 17]: 48%
- growth inhibition ([5]; at 50.0 µM): 83.3% (active)
- growth inhibition ([5]; at 100.0 µM): 84% (active)
- growth inhibition ([6]; at 1.2 µM): 1%
- growth inhibition ([6]; at 3.7 µM): 1%
- growth inhibition ([6]; at 11.0 µM): 20%
- growth inhibition ([6]; at 33.0 µM): 40%
- growth inhibition ([6]; at 100.0 µM): 80% (active)
- growth inhibition [7, 16]: -1%
- growth inhibition [7, 17]: 70% (active)
- growth inhibition ([7]; at 50.0 µM): 83.2% (active)
- growth inhibition ([8]; at 1.2 µM): -1%
- growth inhibition ([8]; at 3.7 µM): -4%
- growth inhibition ([8]; at 11.0 µM): -3%
- growth inhibition ([8]; at 33.0 µM): 14%
- growth inhibition ([8]; at 100.0 µM): 74% (active)
- growth inhibition [9, 16]: 0%
- growth inhibition [9, 17]: -11%
- growth inhibition ([9]; at 50.0 µM): 32.5%
- growth inhibition ([10]; at 1.2 µM): -2%
- growth inhibition ([10]; at 3.7 µM): -1%
- growth inhibition [10, 16]: 0%
- growth inhibition ([10]; at 11.0 µM): 23%
- growth inhibition ([10]; at 33.0 µM): 59%
- growth inhibition [10, 17]: 55%
- growth inhibition ([10]; at 50.0 µM): 93.8% (active)
- growth inhibition ([10]; at 100.0 µM): 75% (active)
- growth inhibition ([11]; at 1.2 µM): -1%
- growth inhibition ([11]; at 3.7 µM): 0%
- growth inhibition ([11]; at 11.0 µM): 13%
- growth inhibition ([11]; at 33.0 µM): 37%
- growth inhibition ([11]; at 100.0 µM): 74% (active)
- growth inhibition ([12]; at 1.2 µM): 4%
- growth inhibition ([12]; at 3.7 µM): 4%
- growth inhibition ([12]; at 11.0 µM): 17%
- growth inhibition ([12]; at 33.0 µM): 4%
- growth inhibition ([12]; at 100.0 µM): 70% (active)
- growth inhibition ([13]; at 1.2 µM): 2%
- growth inhibition ([13]; at 3.7 µM): 11%
- growth inhibition ([13]; at 11.0 µM): 47%
- growth inhibition ([13]; at 33.0 µM): 67%
- growth inhibition ([13]; at 100.0 µM): 77% (active)
- growth inhibition [14, 16]: 9%
- growth inhibition [14, 17]: 80% (active)
- growth inhibition ([14]; at 50.0 µM): 87.9% (active)
- growth inhibition ([15]; at 1.2 µM): 4%
- growth inhibition ([15]; at 3.7 µM): 33%
- growth inhibition ([15]; at 11.0 µM): 77% (active)
- growth inhibition ([15]; at 33.0 µM): 87% (active)
- growth inhibition ([15]; at 100.0 µM): 92% (active)

Compound: O=C1c2ccccc2C(=O)C1C(c1ccc(F)cc1)C1C(=O)c2ccccc2C1=O
- growth inhibition ([1]; at 1.2 µM): 9%
- growth inhibition ([1]; at 3.7 µM): 10%
- growth inhibition ([1]; at 11.0 µM): 7%
- growth inhibition ([1]; at 33.0 µM): 18%
- growth inhibition ([1]; at 100.0 µM): 85% (active)
- growth inhibition ([2]; at 1.2 µM): -8%
- growth inhibition ([2]; at 3.7 µM): 8%
- growth inhibition ([2]; at 11.0 µM): 21%
- growth inhibition ([2]; at 33.0 µM): 61%
- growth inhibition ([2]; at 100.0 µM): 75% (active)
- growth inhibition ([3]; at 1.2 µM): 0%
- growth inhibition ([3]; at 3.7 µM): -11%
- growth inhibition ([3]; at 11.0 µM): -17%
- growth inhibition ([3]; at 33.0 µM): 5%
- growth inhibition ([3]; at 100.0 µM): 76% (active)
- growth inhibition ([4]; at 1.2 µM): 13%
- growth inhibition ([4]; at 3.7 µM): 5%
- growth inhibition [4, 16]: 21%
- growth inhibition ([4]; at 11.0 µM): 7%
- growth inhibition ([4]; at 33.0 µM): 28%
- growth inhibition [4, 17]: 46%
- growth inhibition ([4]; at 50.0 µM): 77.5% (active)
- growth inhibition ([4]; at 100.0 µM): 88% (active)
- growth inhibition ([5]; at 1.2 µM): -13%
- growth inhibition ([5]; at 3.7 µM): -6%
- growth inhibition [5, 16]: -14%
- growth inhibition ([5]; at 11.0 µM): -14%
- growth inhibition ([5]; at 33.0 µM): 6%
- growth inhibition [5, 17]: 81% (active)
- growth inhibition ([5]; at 50.0 µM): 75% (active)
- growth inhibition ([5]; at 100.0 µM): 83% (active)
- growth inhibition ([6]; at 1.2 µM): -20%
- growth inhibition ([6]; at 3.7 µM): -20%
- growth inhibition ([6]; at 11.0 µM): -52%
- growth inhibition ([6]; at 33.0 µM): 0%
- growth inhibition ([6]; at 100.0 µM): 82% (active)
- growth inhibition [7, 16]: 2%
- growth inhibition [7, 17]: 41%
- growth inhibition ([7]; at 50.0 µM): 56.2%
- growth inhibition ([8]; at 1.2 µM): 6%
- growth inhibition ([8]; at 3.7 µM): 0%
- growth inhibition ([8]; at 11.0 µM): -1%
- growth inhibition ([8]; at 33.0 µM): 34%
- growth inhibition ([8]; at 100.0 µM): 86% (active)
- growth inhibition [9, 16]: 27%
- growth inhibition [9, 17]: 89% (active)
- growth inhibition ([9]; at 50.0 µM): 85.8% (active)
- growth inhibition ([10]; at 1.2 µM): -18%
- growth inhibition ([10]; at 3.7 µM): -33%
- growth inhibition [10, 16]: 17%
- growth inhibition ([10]; at 11.0 µM): -34%
- growth inhibition ([10]; at 33.0 µM): -17%
- growth inhibition [10, 17]: 87% (active)
- growth inhibition ([10]; at 50.0 µM): 79% (active)
- growth inhibition ([10]; at 100.0 µM): 83% (active)
- growth inhibition ([11]; at 1.2 µM): 1%
- growth inhibition ([11]; at 3.7 µM): 2%
- growth inhibition ([11]; at 11.0 µM): 1%
- growth inhibition ([11]; at 33.0 µM): 22%
- growth inhibition ([11]; at 100.0 µM): 81% (active)
- growth inhibition ([12]; at 1.2 µM): -17%
- growth inhibition ([12]; at 3.7 µM): -15%
- growth inhibition ([12]; at 11.0 µM): -16%
- growth inhibition ([12]; at 33.0 µM): 5%
- growth inhibition ([12]; at 100.0 µM): 82% (active)
- growth inhibition ([13]; at 1.2 µM): 11%
- growth inhibition ([13]; at 3.7 µM): 25%
- growth inhibition ([13]; at 11.0 µM): 41%
- growth inhibition ([13]; at 33.0 µM): 54%
- growth inhibition ([13]; at 100.0 µM): 89% (active)
- growth inhibition [14, 16]: 8%
- growth inhibition [14, 17]: 74% (active)
- growth inhibition ([14]; at 50.0 µM): 72.1% (active)
- growth inhibition ([15]; at 1.2 µM): -2%
- growth inhibition ([15]; at 3.7 µM): -7%
- growth inhibition ([15]; at 11.0 µM): 1%
- growth inhibition ([15]; at 33.0 µM): 26%
- growth inhibition ([15]; at 100.0 µM): 88% (active)
